# From PubChem
# Only some compounds are listed: those with a hit (about 3.4% of all), similar ones and a draw of the others.
# GPR151 ag – activates the human receptor GPR151; PathHunter beta-arrestin GPR151 cells, luminescence; activation, % at 11.2 µM; actives 1% (n = 650,000); in the data active means activation above about 4.9%;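 further: 0% = median of compound wells and 100% = cells with positive control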
# MITF primary – inhibitors of human MITF; O75030; AlphaScreen MITF homodimerization, bead proximity signal; inhibition, % at 2.6 µM; actives 0.91% (n = 650,000); AID 1259374; in the data active means inhibition above about 50%;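 further: 0% = vehicle wells with protein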
# FBW7 activator – human FBW7 E3 ligase activation, primary screen. AlphaScreen FBW7–phospho-cyclin E peptide binding, activator screen. normalized activity (activation), % at 26.1 µM. actives 0.13% (n = 650,000); in the data active means normalized activity above about 1.9%;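 further: purified mutant Fbw7 with reduced substrate affinity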
# Target sequence (Q969H0 whole entry, looked up): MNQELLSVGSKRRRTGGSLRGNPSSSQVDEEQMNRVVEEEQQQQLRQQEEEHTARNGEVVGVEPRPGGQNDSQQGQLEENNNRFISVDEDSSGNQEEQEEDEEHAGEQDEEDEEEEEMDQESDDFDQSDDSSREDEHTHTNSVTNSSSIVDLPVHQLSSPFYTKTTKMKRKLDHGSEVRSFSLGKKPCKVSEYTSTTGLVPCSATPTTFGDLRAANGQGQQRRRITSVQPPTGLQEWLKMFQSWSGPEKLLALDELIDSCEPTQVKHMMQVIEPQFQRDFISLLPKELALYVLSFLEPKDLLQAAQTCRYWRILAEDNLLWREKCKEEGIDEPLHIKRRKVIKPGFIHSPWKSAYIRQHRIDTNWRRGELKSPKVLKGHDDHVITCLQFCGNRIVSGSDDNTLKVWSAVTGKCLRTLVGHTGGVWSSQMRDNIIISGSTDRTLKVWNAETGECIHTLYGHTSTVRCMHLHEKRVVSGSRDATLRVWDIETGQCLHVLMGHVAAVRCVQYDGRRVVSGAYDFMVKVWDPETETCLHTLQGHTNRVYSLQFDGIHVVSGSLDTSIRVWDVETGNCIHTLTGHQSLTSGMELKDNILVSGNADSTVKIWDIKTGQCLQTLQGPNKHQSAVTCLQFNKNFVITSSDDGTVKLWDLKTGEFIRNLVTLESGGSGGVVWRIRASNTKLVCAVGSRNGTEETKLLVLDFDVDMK
# TEAD-YAP inh – TEAD-YAP interaction inhibition; AID 1259422; actives 1.4% (n = 640,000); inhibition, % at 9.12 µM; HEK-TIYL cells, TEAD-Gal4/YAP UAS-luciferase luminescence; in the data active means inhibition above about 32%;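 further: 0% = median of test compound wells and 100% = reference inhibitor wells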
# GPR151 conf act – human GPR151 activation, confirmation screen; shares compounds with GPR151 ag; 6,700 tested, under 10 active; activation, % at 11.2 µM; AID 1508609; GPR151 PathHunter beta-arrestin cells, luminescence, 90 min; % of EA-reagent control over plate median;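 active means mean percent activation across replicates above the confirmation screen cutoff of 4.91%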
# GPR119 counter – activates human GPR119 in a GPR151 counter-screen. shares compounds with GPR151 ag. GPR119 PathHunter beta-arrestin cells, luminescence, 90 min; 0 = compound-well median, 100 = enzyme-acceptor control. activation, % at 11.2 µM. actives 0.3% (n = 6,700). AID 1508611;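 active means mean percent activation in the counterscreen above 29.09%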;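 further: counterscreen on off-target GPR119 to flag nonselective hits from the GPR151 activator screen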
# * hit, by the source's call; x = not tested or not shown.
SMILES,GPR151 ag,MITF primary,FBW7 activator,TEAD-YAP inh,GPR151 conf act,GPR119 counter
CCCCC(=O)NC(c1ccco1)c1cc([N+](=O)[O-])c2cccnc2c1O (stereo not given),-1,10,0,3,x,x
CC(=O)c1cccc(NC(=O)COc2c(C)cccc2C)c1,5.2*,-14,0,-7,0,-12
COc1ccc(Nc2nc(C)c3ccccc3n2)cc1,1,3,0,-51,x,x
Cc1ccc(-c2nc(Nc3cccc(C)c3)sc2C)cc1,0,4,0,-2,x,x
Cc1cc2ncn(C3CC(=O)N(c4cccc(Cl)c4)C3=O)c2cc1C (stereo not given),1,-1,0,-6,x,x
COc1cc(OC)nc(Oc2cccc(C)c2/C=N/NC(=O)c2ccccn2)n1,6.0*,14,0,-45,-1,-11
CN1CCN(Cc2nc3c(c(=O)n(C)c(=O)n3C)n2CC(N)=O)CC1,2,10,0,7,x,x
COc1ccc(Cc2nnc(SCC(=O)Nc3ccccc3OC)n2-n2cccc2)cc1,11*,3,0,17,-1,-18
N/C(=N\OC(=O)CCC1CCCC1)c1ccc(Cl)cc1,6.0*,17,0,2,1,7
O=C(CCNC(=O)OCc1ccccc1)NC1CCCCC1,1,17,1,7,x,x
Cn1c(SCC(=O)c2ccc(F)cc2)nnc1-c1cccc([N+](=O)[O-])c1,5.7*,5,0,13,0,-9
CC(CCc1ccccc1)NC(=O)Cn1nc(Cc2ccncc2)c2ccccc2c1=O (stereo not given),5.8*,20,0,-3,2,4
Cc1ccc(CCNC(=O)CCS(=O)(=O)Cc2ccccc2C)cc1,0,6,0,8,x,x
Cn1c(COc2ccc(Cl)cc2)nnc1SCC(=O)NCC(F)(F)F,5.1*,3,0,0,2,4
Cc1nnc(SCc2ccc(Cl)cc2)nc1/C=C/N(C)C,0,12,0,8,x,x
COc1cc([N+](=O)[O-])ccc1NC(=S)N1CCN(c2ccc(C(C)=O)cc2)CC1,7.3*,-6,0,0,0,-7
CC1Sc2cc(S(=O)(=O)CCC(=O)Nc3ccccc3F)ccc2NC1=O (stereo not given),5.3*,-1,0,-3,0,-7
CC1CCCC(NS(=O)(=O)c2ccc(F)c(C(=O)Nc3cc(Cl)ccc3Cl)c2)C1C (stereo not given),7.3*,-12,0,2,0,-1
CCOc1ccccc1N1CC(C(=O)Nc2ccc(OC)cc2)CC1=O (stereo not given),-2,-7,0,3,x,x
OC(COCc1ccc2c(c1)OCO2)CN1CCN(Cc2ccccc2)CC1 (stereo not given),6.9*,1,0,2,0,-2
O=C(O)c1ccc(CNc2c(N3CCCCC3)c(=O)c2=O)cc1,7.5*,1,0,-6,0,-1
Cc1c(N(C)C(=O)c2ccccc2N)c(=O)n(-c2ccccc2)n1C,-1,0,1,12,x,x
Cc1nc2ccccc2n1CC(=O)N1CCc2c(nc(N3CCCC3)[nH]c2=O)C1,17*,12,0,6,-1,5
CC1=NN(c2ccc(Br)cc2)C(=O)/C1=C/c1ccc(C)s1,7.5*,-2,0,3,1,2
CCn1c[n+](CC(O)COc2c(C)cccc2C)c2cc(C)c(C)cc21 (stereo not given),-1,-5,0,11,x,x
SMILES,GPR151 ag,MITF primary,FBW7 activator,TEAD-YAP inh,GPR151 conf act,GPR119 counter
Cc1nc2ccccn2c1C(=O)N/N=C/c1ccc(Cl)cc1Cl,0,-8,0,11,x,x
COc1ccc2c(c1)CCC(C)N2S(=O)(=O)c1ccc(C2CNC(=O)C2)cc1 (stereo not given),8.3*,2,0,3,0,4
CCOc1ccccc1NC(=O)C1CCCN(c2c(CC)c(C)nc3ncnn23)C1 (stereo not given),0,-11,0,-1,x,x
CSc1cccc(NC(=S)N(Cc2ccccc2)Cc2cccs2)c1,6.5*,5,0,-5,0,9
Brc1ccc2c(ccc[n+]2C/C=C/c2ccccc2)c1,6.2*,-3,0,14,1,-7
CC(=O)NCC1CCC2(CCN(Cc3ccc4ccccc4c3)CC2)O1 (stereo not given),0,-5,0,-7,x,x
CC(C)[C@@H](CO)Nc1ccc2ncc(-c3ccccc3)n2n1,1,4,1,28,x,x
Cc1ccc(S(=O)(=O)N2CCCC2CNC(=O)C(=O)NC2CCCCCC2)cc1 (stereo not given),1,3,0,10,x,x
O=C(O)CN1C(=O)SC(Nc2ccccc2)C1=O (stereo not given),-3,0,0,-7,x,x
CNS(=O)(=O)c1ccccc1Nc1cc(Nc2ccccc2S(=O)(=O)NC)c(C(F)(F)F)cn1,2,21,0,1,x,x
Cc1ccc(N/C(N)=N/c2nc(C)cc(C)n2)cc1,-1,11,0,7,x,x
FC(F)(F)c1ncn(-c2ccc(Nc3nccc(-c4cncc(N5CCOCC5)c4)n3)cc2)n1,0,-8,0,-9,x,x
O=c1cc(-c2ccc(O)cc2)oc2c(C3O[C@H](CO)[C@@H](O)[C@H](O)[C@H]3O)c(O)cc(O)c12 (stereo not given in full),-1,32,0,-8,x,x
CC1(C)CC(=O)C=C(NNC(=O)c2ccc(O)cc2)C1,0,-16,0,4,x,x
CCS(=O)(=O)N1CCN(C2CCCC2)CC1,3,34,0,-3,x,x
CC12CCC(C(=O)NCc3ccccc3)(OC1=O)C2(C)C (stereo not given),5.3*,-15,0,7,0,7
COc1ccc(C(=O)NCC(=O)OCc2cc(=O)oc3cc(C)ccc23)cc1OC,1,9,0,5,x,x
Cc1cc(N/C=C\C(=O)c2cccs2)no1,-2,5,0,-44,x,x
CCC1=NN2C(=N)/C(=C/c3cccc(OCCOc4ccccc4C)c3)C(=O)N=C2S1,0,14,0,-53,x,x
CC(=O)Nc1ccc(-c2nc3ccc(NC(C)=O)cc3s2)cc1,2,-15,1,-50,x,x
CCc1ccccc1-n1c(SCC(=O)NC)nnc1-c1cccnc1,7.6*,15,0,1,0,3
COc1ccc(OC)c(C(C)NC(=O)c2ccc(F)cc2)c1 (stereo not given),5.4*,26,0,5,0,-3
CCc1cccc(CC)c1NC(=O)C1CC(=O)N(c2ccccc2OC)C1 (stereo not given),8.6*,-1,0,-4,0,12
Cc1onc(-c2c(Cl)cccc2Cl)c1C(=O)Nc1cccc(Cl)c1C,4,-2,0,18,x,x
Cc1ccc(NC(=O)c2cccc(I)c2)cc1[N+](=O)[O-],4.9*,-15,0,-24,1,-7
CC(=O)N1CCC2(CC1)N=C(C)C(c1ccccc1)=N2,7.1*,4,0,-3,0,11
Cc1cccc(C(=O)NNC(=O)C2CCCO2)c1 (stereo not given),7.3*,-2,0,-3,0,0
